FLuc modulator: qHTS profiling assay for firefly luciferase inhibitor/activator using purifed enzyme and Km concentrations of substrates (counterscreen for miR-21 project) | Luciferin 4-monooxygenase (Photinus pyralis), P08659 | purified FLuc, Km substrates, luminescence inhibition | Potency, µM (series often up to 57.5 µM), without a hit: at the highest dose activity change, negative = inhibition, actives largely listed as inhibitors | hit rate 6.9% among 360,000;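 note: plate controls were vehicle for no effect and reference inhibitor for full effect; nearly all actives have a fitted effect of over 55% in size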
Target sequence (P08659 whole entry, looked up): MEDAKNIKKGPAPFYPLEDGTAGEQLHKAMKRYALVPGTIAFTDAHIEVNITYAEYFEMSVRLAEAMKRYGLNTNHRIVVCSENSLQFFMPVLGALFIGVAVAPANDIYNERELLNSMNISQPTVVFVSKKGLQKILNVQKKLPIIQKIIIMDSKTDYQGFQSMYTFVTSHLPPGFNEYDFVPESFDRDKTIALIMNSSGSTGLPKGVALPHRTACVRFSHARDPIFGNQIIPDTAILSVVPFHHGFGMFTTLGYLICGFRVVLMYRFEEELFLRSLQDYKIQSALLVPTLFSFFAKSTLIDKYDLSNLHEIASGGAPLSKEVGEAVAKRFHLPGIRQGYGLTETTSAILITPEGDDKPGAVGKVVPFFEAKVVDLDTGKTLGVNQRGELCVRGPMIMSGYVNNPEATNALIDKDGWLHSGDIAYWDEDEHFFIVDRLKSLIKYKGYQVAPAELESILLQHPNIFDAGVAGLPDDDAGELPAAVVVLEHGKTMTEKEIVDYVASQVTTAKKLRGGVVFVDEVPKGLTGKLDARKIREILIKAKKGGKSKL
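Purified P. pyralis luciferase (10nM final) with 10uM D-luciferin and 10uM ATP (Km levels) in 50mM Tris acetate pH 7.5, 10mM Mg acetate, 0.01% Tween-20, 0.05% BSA; qHTS 6-point titration, ~60 µM downward; luminescence read.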
Rab9 prom act: qHTS Assay for Rab9 Promoter Activators | hit rate 2.8% among 320,000 | Huh7 Rab9 promoter-luciferase reporter, luminescence, 24 h | Potency, µM (series often up to 9.22 µM), for inactives: at the highest dose activation, negative = inhibition, most hits filed as activators; note: % of control where 0% means no effect; nearly all actives have a fitted effect of over 60% in size
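Promoter activation is measured as luciferase luminescence in Huh7 cells stably transfected with a Rab9 promoter–luciferase construct, following 24 h compound exposure at 37 °C and 10 min reagent incubation at ambient temperature.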
NPC1 prom act: qHTS Assay for NPC1 Promoter Activators; hit rate 2.4% among 320,000; Potency, µM (top dose mostly 9.22 µM), for inactives: at the highest dose activation, actives largely listed as activators; Huh7 NPC1 promoter luciferase reporter, 24 h; AID 485313, 2010; note: % of control where 0% means no effect; nearly all actives have a fitted effect of over 60% in size
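Stable NPC1-promoter luciferase Huh7 line; cpd (DMSO) 24 h, 37 °C, 5% CO2; Amplite luciferase reagent 10 min RT; luminescence readout. qHTS format.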
SMN2 splice up: qHTS Assay for Enhancers of SMN2 Splice Variant Expression | Potency, µM (series often up to 46.1 µM), for inactives: at the top dose activity change, positive = activation, actives largely listed as activators | HEK293 SMN2-luciferase splicing reporter, luminescence, 30-36 h | hit rate 2.8% among 210,000; note: % of control where 0% means no effect; nearly all actives have a fitted effect of over 55% in size
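qHTS luciferase splicing reporter: luminescence rises when SMN2 exon 7 is included in transfected HEK293 cells. Compound exposure lasted 30-36 h at 37C, with 4.5 mM final sodium butyrate as control, followed by a ONE-Glo read.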
p53 reactivator: qHTS assay for re-activators of p53 using a Luc reporter. H1299 p53-A138V BP100-luciferase reporter, luminescence, 24 h. Potency, µM (top dose mostly 92.2 µM), inactives show top-dose activity change, positive = activation, actives largely listed as activators. hit rate 0.063% among 320,000. AID 504706, 2011; note: % of control where 0% means no effect; nearly all actives have a fitted effect of over 45% in size
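p53-null H1299 cells stably carrying temperature-sensitive p53-A138V and a BP100-luciferase reporter were pinned with compounds (4-point, 1:5 series) and held 24 hrs at 37 deg C. Luminescence was read 10 min after detection reagent.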
ELG1 genotoxic: qHTS screen for small molecules that induce genotoxicity in human embryonic kidney (HEK293T) cells expressing luciferase-tagged ELG1; HEK293T ELG1-luciferase reporter, luminescence, 16 h; Potency, µM (top dose mostly 46 µM), without a hit: at the highest dose activity change, positive = activation, hits mostly activators; hit rate 1.3% among 330,000; note: % of control where 0% means no effect; nearly all actives have a fitted effect of over 60% in size
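Genotoxic stress is detected as increased luminescence from luciferase-tagged ELG1 in HEK293T cells, measured with ONE-Glo after a 16 hr treatment at 37 °C.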
Starred values were filed as active, the others as inactive; u = inconclusive; x = no result given; [ ] = another dose, or the depositor's remark. In the library only some 7.4% were active in any assay of this set; here they are far more common. Calls come from the whole dose curve; as a rule, active = well fitted curve in the direction sought with a large enough effect; inconclusive = small, poorly fitted or top-dose-only effect, or another doubt; inactive = no such curve, though single readings can be large; an effect the other way counts as inactive or inconclusive. Potency is the fitted concentration of half-maximal effect.

SMILES	FLuc modulator	Rab9 prom act	NPC1 prom act	SMN2 splice up	p53 reactivator	ELG1 genotoxic
CC(C)Oc1ccc(C(=O)Nc2nnc(SCC(=O)N3CCOCC3)s2)cc1	0.06µM*	0.4µM*	u	1.4µM*	48%	u
COc1ccc(OC)c2sc(N3CCCCC3)nc12	19µM*	21%	29%	u	u	18µM*
CSc1ccc(S(=O)(=O)NC2CC2)cc1	1%	-1%	-2%	x	-2%	1%
COc1ccc(C(=O)O)cc1S(=O)(=O)NCc1ccccn1	0%	0%	-4%	x	4%	-2%
O=C(CS(=O)(=O)c1ccc(Cl)cc1)Nc1nc2ccc(Br)cc2s1	-5%	x	x	x	x	x
CCN1CCN(C(=O)CSc2cc(=O)n(CC)c3ccccc23)CC1	-2%	-1%	0%	24%	-6%	21µM*
Cc1ccc(C)c(OCc2cc(C(=O)N3CCC(N4CCCC(O)C4)CC3)no2)c1 (centres undefined)	-1%	4%	-1%	x	6%	4%
CC(C)[C@H](NC(=O)c1ccccc1F)C(=O)OCC(=O)NC1CC1	x	x	x	x	8%	1%
CCOC(=O)c1c(C)oc2cc(Cl)c(O)c(CN(C)C)c12	15µM*	-7%	2%	x	u	u
Cc1cccc(C(C)C)c1NC(=O)c1ccc(OCC2CCCO2)cc1 (centres undefined)	x	x	x	x	-1%	-4%
CCc1nnc(NC(=O)CSc2nc3c(cc2C#N)CCC3)s1	0.85µM*	2.2µM*	2.8µM*	13µM*	u	u
CC(=O)c1sc(-c2ccccc2)cc1N	u	12%	-5%	x	3%	10%
O=C(COc1ccccc1)N1CCN(C(=O)c2ccc([N+](=O)[O-])cc2)CC1	9.5µM*	3.2µM*	4µM*	x	2%	u
Cc1ccc(NC(=O)C2=C(O)c3ccccc3N(C)S2(=O)=O)cc1	15µM*	3%	0%	17%	5%	0%
O=C(Nc1ccc(F)cc1)c1ccc2nc[nH]c2c1	u	18%	26%	u	6%	5%
Cc1cc(C)cc(C(=O)Nc2nc3ccccc3[nH]2)c1	11µM*	u	2.5µM*	x	24%	u
COc1ccc2c(c1)CC/C(=C/c1ccncc1)C2=O	13µM*	-14%	-2%	-58%	u	0%
N/C(=N\OC(=O)c1ccc2c(c1)OCO2)c1ccc([N+](=O)[O-])cc1	u	u	u	26%	6%	u
CC1CN(C(=O)c2ccc(Br)c(S(=O)(=O)N3CCOCC3)c2)CC(C)O1 (centres undefined)	0%	1%	-10%	x	1%	0%
COc1cccc(C(=O)/C=C2\NCCc3cc(OC)c(OC)cc32)c1	u	4%	-1%	x	-10%	-3%
O=C(O)c1sc2cc(C(F)(F)F)cnc2c1-c1cccs1	11µM*	-10%	2%	6%	0%	-8%
COc1ccc(NC(=O)Nc2ccccc2OC)cc1	8.5µM*	u	u	u	u	9.2µM*
Clc1ccc(Cc2noc(-c3cccs3)n2)cc1	13µM*	22%	u	0%	u	6.5µM*
CCNC(=S)NNC(=O)c1cc(-c2ccc(OC)cc2)nc2ccccc12	0.076µM*	u	u	7.9µM*	u	u
CCCCOC(=O)c1ccc(OC(=O)c2cccnc2)cc1	u	-1%	1%	4%	26%	9%
SMILES	FLuc modulator	Rab9 prom act	NPC1 prom act	SMN2 splice up	p53 reactivator	ELG1 genotoxic
CCc1ccccc1OCC(=O)Nc1ccc(S(N)(=O)=O)cc1	3%	-3%	1%	35µM*	-8%	-1%
CCN(CCO)c1ccc(NC(=S)Nc2cccc(S(=O)(=O)N(C)C)c2)cc1	u	-17%	2%	-20%	17%	2%
O=C(CSc1ncn(-c2ccccc2)n1)Nc1nncs1	-7%	-9%	4%	1%	1%	0%
Cc1cc(NC(=O)CSc2nnc(NCc3ccccc3)s2)no1	-6%	-4%	-5%	x	0%	-1%
COc1ccc(-c2cn3cc(C)ccc3n2)cc1Br	0.48µM*	1.3µM*	0.89µM*	2.2µM*	u	u
C/C(=N/NC(=O)c1cc2ccccc2cc1O)C1C(=O)c2ccccc2C1=O	17µM*	u	22%	u	u	u
Cc1ccc(Cl)cc1NC(=O)CCCn1c(=O)c2cccn2c2cccnc21	-2%	x	x	x	x	x
CCn1nc(C(=O)NNS(=O)(=O)c2ccc(C)cc2)c2ccccc2c1=O	x	x	x	x	0%	0%
O=C(CSc1ncn[nH]1)Nc1nnc(-c2ccccc2)s1	21µM*	u	19%	7%	u	u
O=C(NCCN1CCOCC1)c1cc(-c2ccc(Cl)cc2Cl)on1	11µM*	5%	27%	x	u	23%
CCOc1ccc(Cl)cc1C1CC(=O)Nc2cc(OC)c(OC)c(OC)c21 (centres undefined)	3%	x	x	-9%	x	x
CC(C)(C)c1ccc(C(=O)NC(CC(=O)O)c2ccc(OC3CCCC3)cc2)cc1 (centres undefined)	19µM*	-6%	-6%	x	4%	0%
O=C1C(c2ccc(F)cc2)N(CCc2ccc(Cl)cc2)C(=O)CN1C1CCCCCC1 (centres undefined)	-2%	x	x	x	x	x
CCOC(=O)c1oc2ccccc2c1COC(=O)CNC(=O)c1ccc(C)cc1	0%	1%	7%	x	7%	4%
Cc1nc(-c2ccccc2)sc1C(N)=O	-15%	9%	12%	22%	17%	18%
CCn1cc(Cl)c(C(=O)Nc2ccc3c(c2)OCCO3)n1	6µM*	1.6µM*	3.2µM*	11µM*	14%	u
CCC(=O)Nc1ccc(-c2cc3ccccc3oc2=O)cc1	7.6µM*	u	u	8.9µM*	-2%	3.7µM*
CC(=O)N1CCc2c(sc3c2c(=O)n(CCc2ccccc2)c(=O)n3Cc2ccccc2C)C1	0%	x	x	1%	x	x
Nc1nc2c(c(=O)[nH]1)N(C=O)C(CNc1ccc(C(=O)NC(CCC(=O)O)C(=O)O)cc1)CN2 (centres undefined)	x	x	x	-8%	x	x
O=C(O)c1ccc(N/N=C/c2ccc(-c3ccc(Cl)cc3Cl)o2)cc1	0.95µM*	21%	u	x	10%	u
CCOc1ccc(-c2cc(CCCC(=O)NCCc3ccc(OC)c(OC)c3)no2)cc1	11µM*	x	x	-62%	x	x

Compound activity deposited in PubChem BioAssay by National Center for Advancing Translational Sciences (NCATS).
